Each structure is given as a SMILES string. Out of some 220,000 compounds screened, about 910 (0.41%) were called active. What follows is part of a selection rich in actives, with near analogues and random picks from the rest. Potency and affinity values are given separately. A number with no mark means an inactive call.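 Rule for the calls: active = primary inhibition above the hit cutoff, then over 50% inhibition at one or more dose response concentrations (cut at about 23% in these data, passing the limit was not always enough); inconclusive = conflicting primary data, or primary hits not chosen for dose response; inactive = low primary inhibition, or under 50% at every dose.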

The values below come from PubChem BioAssay AID1445 (SRMLSC, 2008).

The target in this assay is Aminopeptidase N (Plasmodium falciparum (isolate 3D7)) (UniProt O96935). The experiment in a line: P. falciparum M1AAP inhibitors, biochemical, fluorogenic H-Leu-NHMec substrate, 1536-well (AID 1445).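 Note: plate controls were DMSO full reaction for no effect and no enzyme background for full effect.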 The conditions noted are these: recombinant M1AAP, H-Leu-NHMec fluorogenic kinetic assay; at 30 µM, active compounds read high unless noted.
Chain of Aminopeptidase N (Plasmodium falciparum (isolate 3D7)) (O96935 whole entry, looked up): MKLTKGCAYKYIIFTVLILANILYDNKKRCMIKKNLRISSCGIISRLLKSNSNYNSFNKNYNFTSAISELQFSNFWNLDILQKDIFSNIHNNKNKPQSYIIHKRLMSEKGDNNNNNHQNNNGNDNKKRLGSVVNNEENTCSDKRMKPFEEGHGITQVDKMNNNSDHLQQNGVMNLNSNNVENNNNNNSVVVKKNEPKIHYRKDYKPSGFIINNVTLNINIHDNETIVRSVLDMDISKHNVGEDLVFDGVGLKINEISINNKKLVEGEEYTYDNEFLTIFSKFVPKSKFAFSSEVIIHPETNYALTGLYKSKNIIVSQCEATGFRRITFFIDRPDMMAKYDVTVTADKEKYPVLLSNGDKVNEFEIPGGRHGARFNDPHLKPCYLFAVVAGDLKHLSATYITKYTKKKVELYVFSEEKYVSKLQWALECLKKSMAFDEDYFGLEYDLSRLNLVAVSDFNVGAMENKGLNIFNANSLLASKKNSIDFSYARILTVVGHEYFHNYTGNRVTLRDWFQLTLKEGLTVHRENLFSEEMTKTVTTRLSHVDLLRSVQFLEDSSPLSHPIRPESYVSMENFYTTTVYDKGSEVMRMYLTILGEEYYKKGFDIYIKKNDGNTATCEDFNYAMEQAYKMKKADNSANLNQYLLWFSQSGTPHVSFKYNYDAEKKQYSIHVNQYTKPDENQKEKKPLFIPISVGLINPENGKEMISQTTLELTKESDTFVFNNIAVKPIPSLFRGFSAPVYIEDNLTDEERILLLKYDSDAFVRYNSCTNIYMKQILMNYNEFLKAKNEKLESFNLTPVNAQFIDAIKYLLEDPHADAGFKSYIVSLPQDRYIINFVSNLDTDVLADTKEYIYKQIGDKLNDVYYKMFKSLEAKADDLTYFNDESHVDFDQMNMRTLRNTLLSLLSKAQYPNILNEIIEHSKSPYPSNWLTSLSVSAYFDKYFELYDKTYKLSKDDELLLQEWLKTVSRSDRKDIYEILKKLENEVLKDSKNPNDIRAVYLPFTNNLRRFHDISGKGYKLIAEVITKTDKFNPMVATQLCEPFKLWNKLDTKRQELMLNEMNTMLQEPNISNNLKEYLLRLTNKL
The inhibition is the drop in the measured response relative to a control, in per cent. As for `Cc1coc2cc3oc(=O)c(Cc4ccccc4)c(C)c3cc12`, the inhibition is 16.1%.
With `O=C(N/N=C/c1ccc(-c2ccc([N+](=O)[O-])cc2)o1)C(O)c1ccccc1` (centres undefined) the figure was 18.2%; with `O=C1NCC(COCc2ccco2)O1` (centres undefined), -4.49%; with `Cc1ccc(S(=O)(=O)Nc2nc(C)c(C(=O)NNS(=O)(=O)c3ccccc3)s2)cc1`, 3.2%.
On to `Cc1ccc(Cl)cc1N1CCN(C(CC(C)C)c2nnnn2CC2CCCO2)CC1` (centres undefined), for which the inhibition is -6.33%.
The value for `O=C(CCC(=O)N(CC(=O)NC1CCCC1)Cc1ccc2c(c1)OCO2)Nc1ccccn1` was 26.2% (active); that for `COc1ccc(C)cc1NC(=O)Cn1cnnn1` was 2.9%.
Turning to `CC(=O)c1ccc(-c2ccc(/C=C(/Sc3n[nH]c(C)n3)C(=O)O)o2)cc1`, the inhibition was 5.19%.
As to `COc1cc(O)c(C(CCN2CCCC(C)C2)c2ccc(N(C)C)cc2)c(OC)c1` (centres undefined), the inhibition is 12.5%.
The value for `Cc1ccc(S(=O)(=O)C2CS(=O)(=O)CC2O)cc1` (centres undefined) was -0.11%; that for `Cc1ccc(-c2csc3ncn(CC(=O)N4CCOCC4)c(=O)c23)cc1C` was 16.1%; that for `COc1ccccc1NS(=O)(=O)c1cccc(NC(=O)Nc2ccccc2)c1` was 2.5%.
With `O=C(NNC(=O)c1ccccc1O)c1ccco1` the figure was 5.04%; with `C=CCNC(NC(=O)c1ccccc1)(C(=O)OCC)C(F)(F)F` (centres undefined), -7.27%; with `Cc1ccc(NC(=O)CCNS(=O)(=O)c2cc(Br)cnc2N)c(Cl)c1`, 6.45%.
With `Cc1ccc(NC(=O)CN2C(=O)S/C(=C\c3ccc(-c4cccc(C(=O)O)c4C)o3)C2=O)cc1C` the figure was 8.24%.
As to `Cc1ccc(C(=O)Nc2ccc(Oc3ccc(C(=O)O)c(C(=O)O)c3)cc2)cc1C`, the inhibition was 5.36%.
With `CCc1cc2c(CN3CCN(CCO)CC3)cc(=O)oc2cc1O` the figure was 11.5%.
The value for `OCCC1CN(Cc2nc(-c3ccccc3)cs2)CCN1CCc1ccccc1` (centres undefined) was 7.68%; that for `NC(=O)CSc1nnc(-c2cccs2)n1Cc1ccco1` was 8.05%.
The value for `Cc1ccccc1NC(=O)c1ccccc1O` was 12.9%; that for `Cc1cc(C(=O)NCc2cccs2)nn1C` was 3.72%.
For `C=C(C)COc1ccc2c(C)c(CC(=O)OC)c(=O)oc2c1C`, the inhibition is 13.3%.
With `CCOc1cc(/C=C2\SC(=O)N(c3ccc(O)cc3)C2=O)ccc1O` the figure was 15.2%; with `CCOc1ccc(C(=O)NC(=S)Nc2cccnc2)cc1[N+](=O)[O-]`, 6.68%.
With `CCCCN1CNC(=S)N(CCc2ccccc2)C1` the figure was 2.11%; with `COc1cc(C2c3c(-c4cc(C)cc(C)c4O)n[nH]c3C(=O)N2CCCO)cc(OC)c1OC` (centres undefined), 28.3% (active).
Regarding `COC(=O)c1cc(NC(=S)N2CCN(C(=O)C3CCCO3)CC2)cc(C(=O)OC)c1` (centres undefined), the inhibition was -0.88%.
For the compound `Cn1c(=O)n(C)c2cc(NS(=O)(=O)c3cccs3)ccc21`, the inhibition was 5.68%.
With `O=C(CSc1nc2c(c(=O)[nH]1)CCCC2)Nc1ccc(Cl)cc1F`, the inhibition is -2.08%.
Take `Cc1ccc(C(=O)Cn2nnc3ccccc32)cc1C`: the inhibition is 5.82%.
The value for `CCOc1cc(/C=N/O)ccc1OS(=O)(=O)c1ccc(C)cc1` was 13.6%; that for `Cc1cc(Cl)ccc1OCCCC(=O)NN` was 2.87%; that for `CCOc1ccc(N2C(=O)c3ccccc3C2=O)cc1` was -0.53%.
As to `CCN1C(=O)c2ccc(C(=O)NCc3ccccc3)cc2C1=O`, the inhibition is 1.2%.
On to `COC(=O)c1ccc(OC(=O)CCN2c3ccccc3Sc3ccccc32)cc1`, for which the inhibition is -4.42%.
As for `NC(=O)C1CCCN(C(=S)Nc2ccccc2)C1` (centres undefined), the inhibition was 0.97%.
The value for `Cn1c(SCc2nc(-c3ccccc3)no2)nnc1-c1cccs1` was -3.32%.
The value for `O=C(COc1ncnc2ccccc12)NCCc1ccccc1` was 1.63%; that for `Cc1ccc(C2=NN(C(=O)CCCC(=O)O)C(c3ccco3)C2)cc1` (centres undefined) was 7.5%.
With `CN1C(=O)/C(=N/OC(=O)c2ccccc2)c2ccccc21` the figure was -0.99%.
`Cc1ccc(C(C(=O)NC2CCCCC2)N(C(=O)c2csnn2)C2CC2)o1` (centres undefined): the inhibition is 9.01%.
`CCCCc1nc(NCCNC(=O)c2ccccc2)c(C#N)c2c1CSC(C)(C)C2`: the inhibition was 24.4% (active).
With `O=C(O)CC1S/C(=N\N=C2CCCCCCC2)N(c2ccccc2)C1=O` (centres undefined), the inhibition is 7.68%.
As for `CN(C)CCNC(=O)NC1CCCCC1`, the inhibition was 4.13%.
With `COc1ccc(OCCSc2nc3ccccc3c(=O)[nH]2)cc1` the figure was 2.2%; with `c1ccc2sc(NC3=NCN(CCN4CCOCC4)CN3)nc2c1`, -2.82%.
The value for `CCOc1ccc(/C=C2/SC(=S)N(C(C(=O)O)c3ccccc3)C2=O)cc1OCC` (centres undefined) was 12.1%.
Turning to `COC(=O)C1=C(C)N(C)C(=S)NC1c1ccc(OC)cc1OC` (centres undefined), the inhibition is 3.74%.
Turning to `COc1ccc(NC(=O)c2ccc3c(SCC(=O)O)c4c(nc3c2)CCCC4)cc1Cl`, the inhibition was 6.4%.
With `CCN1C(=O)c2cccc3c(S(=O)(=O)Nc4ccccc4)ccc1c23` the figure was 6.99%.
`COc1ccccc1C(=O)Nn1c(-c2cccs2)nc2ccccc2c1=O`: the inhibition is 10.4%.
For the compound `Cc1cnc(NC(=O)c2sc3ccccc3c2Cl)s1`, the inhibition was 5.85%.
With `Cc1[nH]c2ccccc2c1CCNC(=O)CCC(=O)c1ccccc1` the figure was 0.77%; with `O=C(COc1cccnc1[N+](=O)[O-])Nc1ccccc1Sc1ccccc1`, -2.34%.
The value for `N#CC(C#N)=C1C=CC=CN1/C(=C\c1ccco1)C(=O)c1ccc(-c2ccccc2)cc1` was 18.3%; that for `C/C(=N\NC(=O)c1cc2ccccc2cc1O)c1cc2ccccc2o1` was 3.43%; that for `CC(C)(CC(=O)O)Cc1nc(-c2ccc(Cl)cc2)no1` was -3.52%.
Turning to `COc1cccc(S(=O)(=O)Nc2ccc(C(=O)Nc3ccncc3)cc2)c1`, the inhibition is -3.5%.
